Assay outcomes as filed in PubChem BioAssay.
Compounds with a hit are over-represented: about 6.5% of the library has one in this group of screens.
DPM-DC inhibit = blocks S. pneumoniae diphosphomevalonate decarboxylase | purified DPM-DC, PK/LDH coupled NADH fluorescence | calls only at 10 µM | 65,000 compounds, 0.49% hits;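 active means the 320 compounds with the highest percent inhibition in the single-dose primary screen, excluding strongly autofluorescent ones, cut at about 32% in these data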;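 further: kinetic rate of NADH fluorescence loss reporting ADP formed by the decarboxylase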
MK inhibit = S. pneumoniae mevalonate kinase inhibition; 65,000 compounds, 0.48% hits; purified MK, PK/LDH-coupled NADH absorbance 340 nm; inhibition, % at 10 µM;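 active means ranked among the strongest by inhibition in the single 10 µM screen, a fixed top-ranked set picked for dose follow-up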
Fluor 339 460 = intrinsic fluorescence of library compounds, ex339/em460 – biochemical, MLSMR library, data from DPM-DC assay, artefact control, profiling panel | AID 709 | compound autofluorescence, ex339/em460 nm, NADH buffer; active compounds read high; 1 = no-compound wells, NADH background | fluorescence fold increase at 10 µM | 65,000 compounds, 5.5% hits;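 active means at 10 µM, mean starting fluorescence two-fold or more over control wells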;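 further: signal is the first read of a kinetic run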
PMK inhibit = inhibitors of Streptococcus pneumoniae phosphomevalonate kinase | 65,000 compounds, 0.49% hits | AID 539 | inhibition, % at 10 µM | purified PMK, PK/LDH-coupled NADH absorbance 340 nm;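 active means top-ranked compounds by inhibition in the single 10 µM screen, taking a fixed number of the strongest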;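 further: 0% = full reaction with DMSO carrier and 100% = background rate without enzyme reaction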
A340 absorber = absorbance at 340 nm; compound absorbance at 340 nm, fold over control; fold change at 10 µM; 65,000 tested, under 10 active; AID 708;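 active means at 10 µM dose, initial 340 nm absorbance at least 2 fold that of control wells; inactive means change under 2 fold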;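 further: initial absorbance extrapolated from kinetic A340 decline of NADH oxidation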
NADH enzymes = inhibitors of enzymes used to reach an NAD/NADH endpoint. IC50, µM (series often up to 10 µM), inactives show at the top dose inhibition. AID 774. 65,000 compounds, 0.02% hits. coupled PK/LDH NADH assays, four targets;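 active means single-dose screening hits from any of four coupled enzyme assays that gave an IC50 when retested across doses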;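 further: the DPM-DC format reads NADH fluorescence rather than 340 nm absorbance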
* = called active by the depositor; i = inactive; . = no result given; + = active, no number; [ ] = dose if it differs, or a comment.

SMILES	DPM-DC inhibit	MK inhibit	Fluor 339 460	PMK inhibit	A340 absorber	NADH enzymes
COc1cccc(NS(=O)(=O)c2nc3nc(C)cc(C)n3n2)c1	i	0.0	1.14	0.0	1.05	0.0%
CC1CN(c2cc3nccnc3cc2F)CC(C)O1 (stereo not given)	i	10.0	1.16	6.0	1.07	5.0%
COCCCn1c(-c2ccc(OC)cc2)nc2nc3ccccc3nc21	.	0.0	3.99*	3.0	1.05	2.0%
COC(=O)CC(=O)CSc1nc(C)cc(C)c1C#N	.	2.0	3.77*	8.0	1.09	5.0%
CCc1nc(SCC(=O)N2CCCc3ccccc32)c2c(=O)n(C)c(=O)n(C)c2n1	i	5.0	1.12	0.0	1.03	2.0%
Cc1nn(-c2ccccc2)c2sc(-c3n[nH]c(=S)o3)cc12	.	2.0	3.86*	10.0	1.11	6.0%
COc1ccccc1OCCn1c(C(C)O)nc2ccccc21 (stereo not given)	i	1.0	1.06	9.0	1.02	3.0%
CC(C)c1ccc2oc(-c3ccc(N)cc3)nc2c1	.	14.0	2.12*	4.0	1.24	9.0%
CC(=O)OCC(=O)c1ccc2ccn(C(C)=O)c2c1	.	0.0	3.38*	16.0	1.02	2.0%
CN1CCN(C(=O)c2cnn3c(C(F)(F)F)cc(-c4ccc5c(c4)OCO5)nc23)CC1	i	6.0	1.06	14.0	1.09	8.0%
COc1ccc(-c2cc(C(F)F)n3ncc(C(=O)NCCCN4CCCC4=O)c3n2)cc1	.	6.0	2.2*	15.0	1.11	11.0%
Cc1ccc2cc(CN(CC3CCCO3)S(=O)(=O)c3cccc4nsnc34)c(=O)[nH]c2c1 (stereo not given)	i	8.0	1.01	3.0	1.08	5.0%
COc1ccccc1-c1nc(C#N)c(N2CCc3ccccc3C2)o1	.	7.0	3.91*	4.0	1.08	6.0%
CC1CN(S(=O)(=O)c2cccc(-c3cn4cccnc4n3)c2)CC(C)O1 (stereo not given)	.	5.0	3.78*	4.0	1.12	5.0%
COCC(=O)Nc1nnc(-c2cccs2)s1	i	0.0	1.94	4.0	1.1	5.0%
CCCc1nnc(NC(=O)c2c(O)c3cccc4c3n(c2=O)CCC4)s1	i	10.0	2.82*	12.0	1.03	10.0%
COc1ccc(-n2c(=O)c3ccccc3n(CC(=O)NC3CCCC3)c2=O)cc1	i	0.0	1.15	6.0	1.05	2.0%
CCCOc1ccc(-c2nnc(-c3ccco3)o2)cc1	i	15.0	2.19*	5.0	1.01	7.0%
CCOc1cc(NC(=O)c2ccco2)c(OCC)cc1NC(=O)CCc1ccc(OC)cc1	+[fluoresces]	0.0	2.11*	16.0	1.01	4.0%
COc1cc(C2Nc3cccc4cccc(c34)N2)cc(OC)c1O	.	0.0	3.25*	18.0	1.03	2.0%
CCOC(=O)c1sc2nc(SCC(=O)NCc3ccco3)n(Cc3ccccc3)c(=O)c2c1C	+	5.0	1.74	4.0	1.02	5.0%
NC(=O)C1CCCN(C(=O)Nc2cccc3ccccc23)C1 (stereo not given)	i	4.0	2.26*	0.0	1.07	4.0%
CCOC(=O)c1[nH]c2cc3c(cc2c1NC(=O)CN1CC(C)CC(C)C1)OCO3 (stereo not given)	.	4.0	2.37*	4.0	1.07	4.0%
C=CCn1c(N)c(C(=O)OCCC)c2nc3ccccc3nc21	.	2.0	3.62*	18.0	1.08	10.0%
CNc1nnc(-c2cccc(N(C)C)c2)s1	i	4.0	2.9*	0.0	1	3.0%
SMILES	DPM-DC inhibit	MK inhibit	Fluor 339 460	PMK inhibit	A340 absorber	NADH enzymes
CCN(CC)C(=O)C1CCCN(Cc2ccc(F)c(F)c2)C1 (stereo not given)	i	5.0	1.1	2.0	1.02	2.0%
Cc1c(-n2cc(C(=O)O)c(=O)c3cc(F)c(N4CCCC4)c(F)c32)c(=O)n(-c2ccccc2)n1C	i	11.0	1.7	0.0	1.09	14.0%
CCc1ccc(-c2cn(-c3nc(C)cc(C)n3)c(=N)o2)cc1	i	13.0	1.06	6.0	1	6.0%
COCCCn1c2nc3ccccc3nc2c2c(=O)n(CC3CCCO3)cnc21 (stereo not given)	.	13.0	2.32*	0.0	1.12	7.0%
CCOC(=O)c1oc2cc(OCC(N)=O)ccc2c(=O)c1-c1ccc(OC)c(OC)c1	i	7.0	1.02	8.0	1.02	3.0%
N#Cc1nc(COc2ccccc2)oc1NCCN1CCOCC1	i	5.0	1.05	17.0	1	4.0%
Cc1ccc(C2Nc3ccccc3C(=O)N2Cc2ccco2)cc1 (stereo not given)	.	8.0	3.96*	6.0	1.02	7.0%
CCn1c2ccccc2c2nnc(SCN3C(=O)c4ccccc4C3=O)nc21	i	4.0	1.14	4.0	1.08	3.0%
COC(=O)c1ccc(C(=O)OC)c(NC(=O)CCC(=O)O)c1	.	8.0	2.14*	0.0	1.05	4.0%
CCOC(=O)c1ccccc1NC1OC(=O)c2ccccc21 (stereo not given)	.	0.0	3.63*	16.0	1.04	8.0%
Cn1c(C(=O)NCCC2=CCCCC2)cc2c(=O)n3ccccc3nc21	.	5.0	3.46*	9.0	1.02	3.0%
CCc1nc(N2CCOCC2)c(C#N)c2c1CCCC2	i	0.0	2.02*	2.0	1.04	1.0%
COCc1cc(C)nc(NC2CCCCC2)c1C#N	.	1.0	3.69*	6.0	1.14	4.0%
O=C(O)c1cc(-c2ccco2)nc2ccc(Br)cc12	i	5.0	2.6*	16.0	1.06	14.0%
c1ccc(-n2c(-c3ccncc3)nnc2-c2cccs2)cc1	i	10.0	1.31	11.0	1.03	10.0%
Cc1cccc(-n2c(=O)[nH]c3c(C(N)=O)nc(C(C)C)nc32)c1	.	0.0	4.95*	10.0	1.04	5.0%
CCOC(=O)c1ccc(NC(=O)c2ccc3c(c2)OCO3)cc1	i	3.0	1.12	4.0	1.05	2.0%
Cc1c(C(=O)OC(C)CCN(C)C)oc2ccccc12 (stereo not given)	i	4.0	1.14	7.0	1.03	10.0%
COc1cccc(C2=CC(c3ccc(N(C)C)cc3)n3ncnc3N2)c1 (stereo not given)	i	13.0	2.08*	8.0	1.09	10.0%
CC1(C)CC(=O)C=C(NCCN2CCN(C(=O)Nc3ccccc3)CC2)C1	i	6.0	1.07	2.0	0.98	2.0%
CCOC(=O)N1CCC(N2C(=O)c3ccccc3C2Nc2ccc3c(C)cc(=O)oc3c2)CC1 (stereo not given)	.	4.0	2.48*	10.0	1.06	3.0%
Cc1ccc(C2c3c(oc4ccccc4c3=O)C(=O)N2c2nnc(C(C)C)s2)o1 (stereo not given)	i	0.0	1.03	11.0	1.03	3.0%
Cn1cnc2c(sc3nc(N4CCOCC4)c4c(c32)CC(C)(C)OC4)c1=O	.	11.0	1.99	10.0	1.1	11.0%
